The entries come from a sample that favours hits as a whole.
nsP2pro primary = blocks chikungunya virus nsP2 protease peptide cleavage; Q8JUX6; FRET peptide cleavage, nsP2pro, fluorescence 1 h; Potency, µM (series often up to 24.9 µM), inactives show at the highest dose activity change, negative = inhibition, usual class: inhibitors; 31,000 compounds, 1.1% hits; AID 1964107; also: nearly all actives have a fitted effect of over 60% in size
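Purified recombinant nsP2pro (150 nM final) in 10 mM Tris-HCl pH 8.0 with 0.01% Tween 20 was preincubated 15 min at room temperature with compound (7 concentrations, up to 25 uM). FRET peptide 2 substrate (2.5 uM final) was then added; fluorescence was read after 1 h.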
CHIKV nsP2 cell = inhibits CHIKV nsP2 protease in cells; shares compounds with nsP2pro primary; cell-based CHIKV nsP2 protease reporter assay; Potency, µM (titrated, usually from 51.1 µM), inactives show at the top dose activity change, negative = inhibition, most hits filed as inhibitors; 450 compounds, 10% hits; AID 1964100; also: nearly all actives have a fitted effect of over 70% in size
NSP2 full ctr = inhibits full-length CHIKV NSP2 enzyme; Full-length CHIKV NSP2 protease enzymatic counterscreen; shares compounds with nsP2pro primary; AID 1964101; Potency, µM (series often up to 50.7 µM), without a hit: top-dose activity change, negative = inhibition, hits mostly inhibitors; 410 compounds, 39% hits; also: nearly all actives have a fitted effect of over 65% in size
Furin counter = selectivity counter-screen for CHIKV nsP2 protease inhibitors: human furin; shares compounds with nsP2pro primary; Recombinant human furin enzymatic counterscreen, fluorogenic substrate; Potency, µM (titrated, usually from 50.6 µM), without a hit: at the highest dose activity change, negative = inhibition, actives largely listed as inhibitors; 410 compounds, 6% hits; AID 1964102
Target sequence (P09958 whole entry, looked up): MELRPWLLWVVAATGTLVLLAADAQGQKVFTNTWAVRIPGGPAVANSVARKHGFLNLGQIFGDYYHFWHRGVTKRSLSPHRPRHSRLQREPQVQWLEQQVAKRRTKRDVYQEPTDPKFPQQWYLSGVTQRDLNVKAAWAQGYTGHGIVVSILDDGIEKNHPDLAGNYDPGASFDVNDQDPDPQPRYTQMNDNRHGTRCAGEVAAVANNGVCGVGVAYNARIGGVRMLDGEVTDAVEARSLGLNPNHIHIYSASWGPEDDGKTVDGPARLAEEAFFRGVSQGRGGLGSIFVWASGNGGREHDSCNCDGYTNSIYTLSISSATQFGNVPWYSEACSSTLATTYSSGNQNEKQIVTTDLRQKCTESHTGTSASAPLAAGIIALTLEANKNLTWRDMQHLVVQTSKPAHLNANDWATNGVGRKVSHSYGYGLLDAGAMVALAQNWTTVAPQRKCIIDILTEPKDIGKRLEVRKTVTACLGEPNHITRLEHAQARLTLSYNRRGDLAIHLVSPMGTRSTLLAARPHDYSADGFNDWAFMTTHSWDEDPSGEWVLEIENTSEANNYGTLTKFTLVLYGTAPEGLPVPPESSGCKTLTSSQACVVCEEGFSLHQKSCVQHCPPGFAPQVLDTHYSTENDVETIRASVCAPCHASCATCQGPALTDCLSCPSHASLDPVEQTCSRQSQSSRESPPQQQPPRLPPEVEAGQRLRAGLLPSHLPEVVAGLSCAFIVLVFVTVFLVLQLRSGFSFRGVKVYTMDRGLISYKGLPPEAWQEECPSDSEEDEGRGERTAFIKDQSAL
nsP2 NS23 pep = nsP2pro inhibition on native NS2/3 peptide substrate; 410 compounds, 34% hits; Potency, µM (titrated, usually from 51 µM), inactives show top-dose activity change, negative = inhibition, most hits filed as inhibitors; Purified CHIKV nsP2 protease, endogenous NS2/3 peptide cleavage; shares compounds with nsP2pro primary; also: nearly all actives have a fitted effect of over 55% in size
Papain cs = papain protease inhibition, counterscreen for nsP2pro inhibitors | purified papain protease activity, enzymatic inhibition | Potency, µM (highest dose often 51 µM), for inactives: at the top dose activity change, negative = inhibition, actives largely listed as inhibitors | 410 compounds, 5% hits | shares compounds with nsP2pro primary | AID 1964104
nsP2pro conf qHTS = CHIKV nsP2 protease inhibition, confirmatory qHTS; shares compounds with nsP2pro primary; CHIKV nsP2 protease enzymatic activity, qHTS; Potency, µM (series often up to 25.5 µM), for the others: top-dose activity change, negative = inhibition, hits mostly inhibitors; 410 compounds, 43% hits; also: nearly all actives have a fitted effect of over 75% in size
HCV NS3 4A cs = HCV NS3/4A protease inhibition, counterscreen. shares compounds with nsP2pro primary. HCV NS3/4A protease biochemical counterscreen. Potency, µM (highest dose often 50.9 µM), hits mostly inhibitors. 410 compounds, 20% hits. AID 1964106; also: nearly all actives have a fitted effect of over 55% in size
* = called active by the depositor; i = inactive; ? = inconclusive; . = no result shown; ! = a repeat was not active; [ ] = dose if it differs, or a comment. Calls follow the shape of the full dose curve. % is scaled to controls: 0 for no effect and ±100 for the full control effect; potency is read from the fitted curve at half-maximal effect.

SMILES	nsP2pro primary	others
c1csc(CNc2ncnc3ccc(-c4ccc5c(c4)OCO5)cc23)n1	1.2%
CN(C)CCc1c[nH]c2ccc(CN3CCN(C)S3(=O)=O)cc12	?	CHIKV nsP2 cell=13.7%;NSP2 full ctr=-3.5%;Furin counter=1.6%;nsP2 NS23 pep=-5.8%;Papain cs=0.5%;nsP2pro conf qHTS=-25.2%;HCV NS3 4A cs=i
Cc1ccc(N(C)S(=O)(=O)c2ccc3c(c2)CCC(=O)N3)cc1C	-0.2%
CCOC(=O)c1cccc(NC(=O)C2=CC(C)(C)Oc3ccc(OC)cc32)c1	-2.2%
O=C(c1cccnc1)N1CCC12Cc1ccccc1NC2=O (stereo not given)	4.2%[39.2 µM]
Cn1c(/C=C/C(=O)NO)ccc1/C=C/C(=O)c1cccc(F)c1	137.5%
Cc1ccc(-c2cc(C(=O)Nc3ccc(-c4nn[nH]n4)cc3)c3ccccc3n2)cc1C	i
Clc1ccccc1CSc1nnc(C2CCNCC2)o1	12.3%
O=C(c1ccc2ncccc2c1)N1CCOC(c2ccc(Cl)c(Cl)c2)C1 (stereo not given)	2.9%
CCc1cc(=O)n(CC(=O)NCCc2ccc(Cl)cc2)c(N2CCOCC2)n1	i
O=C(c1ccc(F)cc1)n1nc(-c2ccc(Cl)cc2)nc1NCc1ccco1	-22.7%
Cc1ccc(CCCn2c(CCNC(=O)C3CCCCC3)nc3ccccc32)cc1	i
CC(=O)Nc1sc2c(c1-c1cccc3ccccc13)CCNC2	-7.1%
C[C@@H]1O[C@@H](O[C@H]2[C@H](OC(=O)[C@]34CCC(C)(C)C[C@H]3C3=CCC5[C@@]6(C)C[C@@H](O)[C@@H](O[C@@H]7O[C@H](CO)[C@@H](O)[C@H](O)[C@H]7O)[C@@](C)(CO)C6[C@H](O)C[C@@]5(C)[C@]3(C)CC4)OC[C@H](O)[C@@H]2O)[C@H](O)[C@H](O[C@@H]2OC[C@](O)(CO)[C@H]2O)[C@H]1O[C@@H]1OC[C@@H](O)[C@H](O[C@H]2O[C@H](C)[C@@H](O)[C@H](O)[C@@H]2O)[C@H]1O (stereo not given in full)	-4.1%[5.1 µM]
NS(=O)(=O)c1ccc(NC(=O)Nc2ccc(F)cc2)cc1	7.4%
O=C(Nc1ccc2nc(SCC(=O)N3CCc4ccccc43)sc2c1)c1cccc(Cl)c1	-15.9%
Cc1cc(C)nc(NC(=S)N2CCN(c3cccc4ccccc34)CC2)c1	-5.8%
O=CC(O)C(O)C(O)CO (stereo not given)	9.1%
Cn1cnc(S(=O)(=O)N2CCCN(C(=O)c3nccn3C)CCNC(=O)CC2c2ccccc2)c1 (stereo not given)	i
Cc1nn(C)c(C)c1S(=O)(=O)NCCc1noc(-c2cccnc2)n1	i
COC1=C(OC)C(=O)C(CC=C(C)CCC=C(C)CCC=C(C)CCC=C(C)CCC=C(C)CCC=C(C)CCC=C(C)CCC=C(C)CCC=C(C)CCC=C(C)C)=C(C)C1=O	-3.4%[2.68 µM]
CCC(=C(c1ccc(OCCN2CCCC2)cc1)c1ccc(OCCN2CCCC2)cc1)c1ccccc1	92.6%
CCN1CCN(Cc2ccc(NC(=O)c3ccc(C)c(/C=C/c4cnc5[nH]ccc5c4OC)c3)cc2C(F)(F)F)CC1	132.6%
O=S(=O)(Nc1ccccc1)c1ccc(NCc2ccc(Br)cc2O)cc1	-26.0%
COC(=O)C1(O)C(OC(C)=O)CCC2C3(CC(c4ccoc4)OC3=O)C(C)=CCC21C(=O)OC (stereo not given)	1.92µM*	CHIKV nsP2 cell=-7.4%[17.6 µM];NSP2 full ctr=-15.1%[17.3 µM];Furin counter=-3.3%[17.3 µM];nsP2 NS23 pep=i;Papain cs=-7.1%[17.2 µM];nsP2pro conf qHTS=36.2%[8.62 µM];HCV NS3 4A cs=i
SMILES	nsP2pro primary	others
CN(C)CCNC(=O)c1nc2nc(-c3ccccc3)c(-c3ccncc3)cc2n1C	4.0%[39.2 µM]
O=C1c2cccnc2OC(COc2ccccc2)CN1Cc1cccs1 (stereo not given)	-10.0%[10 µM]
Cc1cnc(N2CCC(C(N)=O)CC2)nc1-c1cccc(N(C)C)c1	3.8%
C(#Cc1nc2ncccc2nc1OCCN1CCCC1)c1ccccc1	7µM*	CHIKV nsP2 cell=?;NSP2 full ctr=18.3µM*;Furin counter=23.1µM*;nsP2 NS23 pep=16.3µM*;Papain cs=97.6%;nsP2pro conf qHTS=7.98µM*;HCV NS3 4A cs=i
Cc1ccc(S(=O)(=O)c2nc(S(=O)(=O)c3ccc(C)cc3)c(NC(C)C)s2)cc1	-12.7%
COc1cccc(Nc2cc(C(=O)NCc3cccnc3)c3c(c2)ncn3C)c1	i
CC(C)(C)c1cc(C[C@@H]2C[C@H](NS(=O)(=O)c3ccccc3)C2(C)C)no1	-22.2%[39.2 µM]
C=C1CCC2C(C)(C(=O)OC)CCCC2(C)C1CCC(C)CC(=O)O (stereo not given)	-10.9%
CCO[C@H]1CN(C2CCN(CCc3ccccc3)CC2)C[C@@H]1O	-1.8%
COC(=O)[C@@H](O)[C@H]1[C@@]2(C)CC3(O)[C@@H](C(=O)[C@H]2O)[C@]24O[C@]25CC(=O)O[C@@H](c2ccoc2)[C@]5(C)CCC4[C@]13C (stereo not given in full)	17.2%[10 µM]
O=C(O)c1cc(O)c2c(c1)[O][Bi][O]2	-4.1%[0.199 µM]
Cc1ccc(-c2ccc(=O)n(CC(=O)NCCCc3ccccn3)n2)cc1	-0.5%
CC(C)n1cc(CN2C[C@@H]3C(=O)N(Cc4ccc5c(c4)OCO5)C(=O)[C@@H]3C2)c2ccccc21	i
O=C(CCN1CCN(C(=O)OCc2cc(Cl)cc(Cl)c2)CC1)c1ccc2[nH]c(=O)oc2c1	0.988µM*!	CHIKV nsP2 cell=-2.4%;NSP2 full ctr=16.3µM*;Furin counter=-3.3%;nsP2 NS23 pep=?;Papain cs=-20.9%;nsP2pro conf qHTS=6.34µM*;HCV NS3 4A cs=i
CC(O)c1ccc(-c2ccc3ncnc(N4CCOCC4)c3c2)o1 (stereo not given)	10µM*	CHIKV nsP2 cell=?;NSP2 full ctr=16.3µM*;Furin counter=-7.9%;nsP2 NS23 pep=?;Papain cs=18.3%;nsP2pro conf qHTS=4.3%;HCV NS3 4A cs=20.6µM*
Cc1coc2c1C(=O)C(=O)c1c-2ccc2c1CCCC2(C)C	?	CHIKV nsP2 cell=-8.1%;NSP2 full ctr=11.6µM*;Furin counter=-15.4%;nsP2 NS23 pep=?;Papain cs=?;nsP2pro conf qHTS=?;HCV NS3 4A cs=i
Cc1ccc(OCCn2c(CCNC(=O)c3cccs3)nc3ccccc32)cc1	-6.2%
Cc1ccc(S(=O)(=O)Nc2cc(SCC(=O)O)c(O)c3ccccc23)cc1[N+](=O)[O-]	.	CHIKV nsP2 cell=?;NSP2 full ctr=4.11µM*;Furin counter=-9.4%;nsP2 NS23 pep=2.59µM*;Papain cs=18.3µM*;nsP2pro conf qHTS=0.895µM*;HCV NS3 4A cs=i
O=C(/C=C/c1cccnc1)NCCCCC1CCN(C(=O)c2ccccc2)CC1	?	CHIKV nsP2 cell=-27.6%;NSP2 full ctr=17.6%;Furin counter=12.3%;nsP2 NS23 pep=i;Papain cs=-8.4%;nsP2pro conf qHTS=22.5%;HCV NS3 4A cs=i

Bioassay records from PubChem.
